Shown are actives, neighbours in structure and some others; about 4% of the full set was active somewhere.
EWS-Fli block – blocks EWS/Fli oncoprotein-driven transcription; inhibition, % at 12.6 µM; AID 651661; 350,000 tested, 0.67% active; A673 NR0B1-luciferase reporter, viability-normalised;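 active = mean inhibition of at least 50% after viability correction, with every replicate also passing that limit; inconclusive = mean reaches 50% but only one of two replicates passes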;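 note: firefly luciferase signal divided by Alamar Blue viability fluorescence both relative to DMSO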
PAX8 reporter – PAX8 transcriptional activity inhibition | RMG-I TPO-luciferase reporter, SteadyGlo, 24 h | inhibition, % at 12.6 µM | 360,000 tested, 1.2% active | AID 652154;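 active = mean replicate inhibition at least 60% with every replicate also reaching 60%; inconclusive = only one of the two criteria is met; inactive = mean below 60% and not all replicates reaching 60%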;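 note: luciferase light reporting Pax8 driven TPO promoter activity; plate controls were median of neutral control wells for no effect and mitoxantrone controls for full effect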
MITF TRPM1 HTS – MITF TRPM1 promoter activation in melanoma cells; SK-MEL-5 TRPM1-promoter luciferase, 24 h; % of positive control, neutral wells = 0; activation, % at 12.5 µM; 300,000 tested, 0.75% active; AID 588334;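 active = mean activation of at least 80% with every replicate also reaching 80%; inconclusive = mean reaches 80% but some replicate falls short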;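 note: 0% = neutral control wells and 100% = parthenolide positive control wells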
Wnt act – activators of Wnt/beta-catenin signaling; Wnt/beta-catenin reporter cell assay, activator, plate reader; 300,000 tested, 1.2% active; AID 743398; activation, % at 9.35 µM; in the data active = activation above about 30%, passing the limit was not always enough; inconclusive = no clear call, values can overlap the other calls;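 note: 0% = neutral control wells and 100% = positive control wells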
esBAF inh – blocks esBAF chromatin remodeling in mouse ES cells. Bmi1-luciferase knock-in reporter, 24 h; 100% = twice the neutral-well signal. 350,000 tested, 2% active. reporter increase, % at 12.5 µM; in the data active = activation above about 40%; inconclusive = no clear call, values can overlap the other calls;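 note: 0% = median of the plate's neutral control wells and 100% = double that signal; a rise in the Bmi1 reporter signal indicates esBAF inhibition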
TRPM1 prom inh – reduces MITF-dependent TRPM1 promoter luciferase signal. SK-MEL-5 TRPM1 promoter luciferase, 24 h. inhibition, % at 12.5 µM. 330,000 tested, 0.83% active. AID 488899;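 active = mean inhibition across replicates of 60% or more, whatever share of single replicates reaches that level; inconclusive = some that reach 60%, reason not given; inactive = mean inhibition across replicates below 60%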
* = called active by the depositor.

Cc1ccc(-n2nnnc2Sc2nc([N+](=O)[O-])nn2C)cc1 was read as EWS-Fli block 35.0, PAX8 reporter -3.3, MITF TRPM1 HTS -20.4, Wnt act 0.7 and TRPM1 prom inh 21.5.
COc1cccc(CN2C[C@@H](C)[C@H](OC)CN(C)C(=O)c3ccc(NS(=O)(=O)c4cn(C)cn4)cc3OC[C@H]2C)c1 was read as EWS-Fli block 7.9 and esBAF inh -1.4.
Screening CC=Cc1ccc2n(c1=O)C[C@@H]1[C@@H](CO)[C@H](C(=O)Nc3ccc(-c4ccccc4)cc3)N(C)[C@H]21 (mixture of isomers) returned EWS-Fli block -7.0 and esBAF inh 61.1*.
`C[C@@H]1CCCCO[C@H](CN(C)Cc2ccc(Cl)c(Cl)c2)[C@@H](C)CN([C@H](C)CO)C(=O)c2cc(NC(=O)CCC(F)(F)F)ccc2O1` gave EWS-Fli block -18.8, PAX8 reporter 3.9 and esBAF inh -4.2.
For O=[N+]([O-])c1ccccc1/C=C\C=N\N1CCN(c2ccccc2)CC1 the results were EWS-Fli block -12.0, PAX8 reporter 0.4, MITF TRPM1 HTS 13.3, Wnt act 25.3, esBAF inh 12.3 and TRPM1 prom inh -8.5.
`O=C(c1cnccn1)N1CC[C@@H]2[C@H]1c1cc(-c3ccccc3)ccc1N[C@@H]2CO` gave EWS-Fli block -5.0, PAX8 reporter -35.6 and esBAF inh 13.9.
For C[C@@H]1CCCCO[C@H](CN(C)C(=O)Nc2ccc(F)cc2)[C@@H](C)CN([C@H](C)CO)C(=O)c2cc(NS(C)(=O)=O)ccc2O1 the results were EWS-Fli block -2.6, PAX8 reporter -6.0 and esBAF inh -4.0.
CN1C(=O)c2cc(NC(=O)Cc3ccccc3)ccc2OC[C@H]2O[C@@H](CC(=O)NCc3ccc(Cl)cc3)CC[C@H]21 was read as EWS-Fli block 1.5, PAX8 reporter 27.5 and esBAF inh 3.7.
`Cc1ccc(Cl)cc1NC(=S)N/N=C/c1cccc2ccccc12` gave EWS-Fli block 53.1*, PAX8 reporter 14.7, Wnt act -10.8 and TRPM1 prom inh 8.9.
Screening C=CCNc1nc2cc(-c3ccccc3C)sc2c(=O)n1C returned EWS-Fli block 63.1*, PAX8 reporter -9.9 and esBAF inh 12.8.
CCC(=O)N1C[C@@H](C)[C@@H](OC)CN(C)C(=O)c2cc(NC(=O)Nc3ccccc3)ccc2OC[C@@H]1C was read as EWS-Fli block -1.9, PAX8 reporter 6.2 and esBAF inh -3.7.
For COc1cc(Cn2c3ccc(NC(=O)NCc4ccc(F)cc4)cc3c(=O)n2C)ccc1F the results were EWS-Fli block 51.4*, PAX8 reporter 36.0, Wnt act -2.8 and esBAF inh -12.1.
Screening O=C(c1cc(-c2ccc(Cl)c(Cl)c2)on1)N1CCOCC1 returned EWS-Fli block -111.6, PAX8 reporter -106.0, MITF TRPM1 HTS 89.8*, Wnt act 2.9, esBAF inh 42.0* and TRPM1 prom inh -79.2.
Screening CC(Oc1ccccc1)C(=O)Nc1cccc(-c2nc3ccccc3[nH]2)c1 (stereo not drawn) returned esBAF inh 45.9* and TRPM1 prom inh -3.7.
C[C@H](CO)N1C[C@H](C)[C@@H](CN(C)C(=O)CCC(F)(F)F)OCCCC[C@H](C)Oc2ccc(NC(=O)Cc3ccccc3)cc2C1=O was read as EWS-Fli block -1.5, PAX8 reporter -7.0 and esBAF inh 0.7.
For COc1ccc(NC(=O)COC(=O)CN2C(=O)C3CC=CCC3C2=O)c([N+](=O)[O-])c1 (stereo not drawn) the results were EWS-Fli block -2.6, PAX8 reporter -14.9, MITF TRPM1 HTS -7.6, Wnt act 40.2*, esBAF inh -3.3 and TRPM1 prom inh 10.7.
`COc1ccccc1CNC(=O)C[C@H]1CC[C@H]2[C@@H](COc3ccc(NC(=O)Nc4ccc(F)c(F)c4)cc3C(=O)N2C)O1` gave EWS-Fli block 2.7, PAX8 reporter 14.0 and esBAF inh 14.8.
Cc1nc(-c2ccc(NC(=O)c3ccccc3Br)cc2)cs1 was read as PAX8 reporter -195.0, MITF TRPM1 HTS inconclusive, Wnt act 65.0* and TRPM1 prom inh -70.7.
For CC1(C)CC[C@]2(C(=O)O)CC[C@]3(C)C(=CC[C@@H]4[C@@]5(C)CC[C@H](O[C@@H]6O[C@H](C(=O)O)[C@@H](O)[C@H](O[C@@H]7OC[C@H](O)[C@H](O)[C@H]7O)[C@H]6O)C(C)(C)[C@@H]5CC[C@]43C)[C@@H]2C1 the results were EWS-Fli block inconclusive, PAX8 reporter 101.1*, MITF TRPM1 HTS -1.4, Wnt act -12.2, esBAF inh -1.1 and TRPM1 prom inh 5.5.
CC(C)NC(=O)Nc1ccc2c(c1)C(=O)N([C@H](C)CO)C[C@@H](C)[C@H](CN(C)C(=O)Nc1ccc(F)cc1)OCCCC[C@@H](C)O2 was read as EWS-Fli block -2.5, PAX8 reporter -9.7 and esBAF inh 7.3.
For O=C(CNS(=O)(=O)c1ccc(Br)cc1Cl)OCC(=O)c1ccc[nH]1 the results were EWS-Fli block 0.7, PAX8 reporter -14.9, MITF TRPM1 HTS -6.0, Wnt act -1.4, esBAF inh -6.1 and TRPM1 prom inh 3.7.
For O=C(c1cc(COc2c(F)cccc2F)on1)N1C[C@H]2CC[C@H]1C2 the results were PAX8 reporter -203.9, MITF TRPM1 HTS 70.5, Wnt act 33.7*, esBAF inh 92.1* and TRPM1 prom inh -70.1.
For OC(c1ccccc1)c1nc(-c2ccccc2)cs1 (stereo not drawn) the results were EWS-Fli block -68.5, PAX8 reporter -45.0, Wnt act 1.4 and esBAF inh 52.4*.
For Cc1ccc(Nc2ncnc(-n3cccc3)n2)cc1Cl the results were EWS-Fli block -123.9, PAX8 reporter -44.3, MITF TRPM1 HTS 40.8, Wnt act 52.9* and TRPM1 prom inh -38.1.
CC1CCN(c2ccc3c(c2)S(=O)(=O)c2cccc(C(=O)NCc4ccc(F)cc4)c2C3=O)CC1 was read as EWS-Fli block -16.6, PAX8 reporter -4.4, Wnt act 7.0 and esBAF inh 70.0*.
For C[C@H]1CN([C@@H](C)CO)C(=O)c2cccc(NS(C)(=O)=O)c2O[C@H]1CN(C)S(=O)(=O)c1cccs1 the results were EWS-Fli block 6.0 and esBAF inh -5.1.
`CNC[C@@H]1OCCCC[C@@H](C)Oc2ccc(NC(=O)Nc3ccc(C(F)(F)F)cc3)cc2C(=O)N([C@H](C)CO)C[C@H]1C` gave EWS-Fli block -5.0, PAX8 reporter 19.9 and esBAF inh 1.8.
CC(=O)c1c(C)[nH]c(C(=O)Nc2ccc(C)c(S(=O)(=O)N(C)C)c2)c1C was read as EWS-Fli block -121.8, PAX8 reporter -124.7, MITF TRPM1 HTS 93.4*, Wnt act 9.9, esBAF inh 31.7 and TRPM1 prom inh -101.2.
`COc1cccc(NC(=O)N(C)C[C@@H]2Oc3ncc(C#Cc4ccc(F)cc4)cc3C(=O)N([C@H](C)CO)C[C@@H]2C)c1` gave EWS-Fli block 6.7 and esBAF inh 0.4.
Screening O=C(c1cc([N+](=O)[O-])ccc1Cl)N1CCN(c2ccc([N+](=O)[O-])cc2)CC1 returned EWS-Fli block 12.3, PAX8 reporter 69.7*, MITF TRPM1 HTS 2.7, Wnt act -2.0 and TRPM1 prom inh -3.4.
For C[C@H](CO)N1C[C@H](C)[C@H](CN(C)S(=O)(=O)c2cccc(F)c2)OCc2ccccc2-c2c(n(C)c3ccccc23)C1=O the results were EWS-Fli block 10.9, PAX8 reporter 103.5*, Wnt act -2.2 and esBAF inh -1.2.
